Screening results: PubChem BioAssay, National Center for Advancing Translational Sciences (NCATS)
This is a sample that favours compounds with a hit; in the whole collection about 6.1% have one here.
Tau fil binding – binders of human tau filaments; P10636; recombinant tau filaments, thioflavin S fluorescence, 15 h; filaments grown with octadecylsulfate alongside compound; Potency, µM (titrated, usually from 57.1 µM), inactives show at the top dose activity change, negative = inhibition; 2% of 71,000 active; AID 596;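 also: actives lower thioflavin S fluorescence by blocking filaments or displacing dye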
Target sequence (P10636 whole entry, looked up): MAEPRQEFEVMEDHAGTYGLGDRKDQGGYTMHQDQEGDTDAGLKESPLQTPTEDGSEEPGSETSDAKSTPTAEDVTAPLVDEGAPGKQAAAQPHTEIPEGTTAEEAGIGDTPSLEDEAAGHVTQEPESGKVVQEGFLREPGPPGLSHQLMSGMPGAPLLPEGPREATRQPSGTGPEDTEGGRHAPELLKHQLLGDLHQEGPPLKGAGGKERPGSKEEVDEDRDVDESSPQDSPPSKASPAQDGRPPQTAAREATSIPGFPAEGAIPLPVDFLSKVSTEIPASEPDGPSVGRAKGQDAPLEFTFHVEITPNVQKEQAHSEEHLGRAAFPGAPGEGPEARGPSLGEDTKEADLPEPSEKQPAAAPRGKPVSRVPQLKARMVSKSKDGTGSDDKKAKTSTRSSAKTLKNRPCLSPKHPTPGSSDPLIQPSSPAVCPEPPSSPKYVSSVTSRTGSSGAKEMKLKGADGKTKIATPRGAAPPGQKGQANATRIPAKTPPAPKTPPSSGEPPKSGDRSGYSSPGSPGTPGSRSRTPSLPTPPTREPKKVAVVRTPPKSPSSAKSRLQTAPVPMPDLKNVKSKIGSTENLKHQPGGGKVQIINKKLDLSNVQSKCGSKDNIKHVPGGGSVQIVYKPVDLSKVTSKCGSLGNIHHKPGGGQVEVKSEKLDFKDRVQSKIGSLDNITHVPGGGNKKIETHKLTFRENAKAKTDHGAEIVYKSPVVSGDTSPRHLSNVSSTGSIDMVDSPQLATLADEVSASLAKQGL
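Tau 2 uM in ThS buffer dispensed; compound added; 60 uM ODS added (finals 1 uM tau, 30 uM ODS); 15 h 37 C; fluor ex450/em510.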
ERK AVP block – blocks ERK signaling stimulated by vasopressin; HEK293-V1b, vasopressin-stimulated pERK AlphaScreen; Potency, µM (titrated, usually from 57.5 µM), for inactives: at the highest dose activity, negative = inhibition, usual class: inhibitors; 0.99% of 72,000 active; AID 995; also: nearly all actives have a fitted effect of over 55% in size
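Overnight-seeded V1b-HEK293 cells in 1% FBS got compound, then vasopressin (25 nM final, 5 min, 37C), then lysis buffer. AlphaScreen detection of phospho-ERK; activity normalized to basal and full-stimulation controls.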
PK Bst – alters activity of Bacillus stearothermophilus pyruvate kinase | Potency, µM | purified pyruvate kinase, luminescence ATP production; ribose 5-phosphate activator present at AC10 | 1.2% of 51,000 active; in the data active = potency below about 11 µM; inconclusive = mostly about 12 µM to 25 µM;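 the screen sought inhibitors and activators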;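 also: scaled between full activation by ribose 5 phosphate and full inhibition by luteolin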
FLuc inh – inhibitors of firefly luciferase; P08659; purified firefly luciferase, luminescence, 8 min; Potency, µM (doses to about 57.1 µM), for the others: at the highest dose activity change, negative = inhibition, usual class: inhibitors; 2.2% of 72,000 active; AID 411; also: nearly all actives have a fitted effect of over 40% in size
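Here, luciferase activity is measured as luminescence following an 8 min room-temperature reaction at 10 uM ATP, pH 7.2. Every library sample is titrated.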
Hsp90 Hop PPI – changes Hsp90-Hop TPR2A binding signal, up or down; AlphaScreen TPR2A-His6 binding biotin-Hsp90 C-terminal peptide; Potency, µM (doses to about 57 µM), inactives show at the top dose activity change, negative = inhibition; 0.44% of 71,000 active; AID 595; active = well fitted curve in either direction with a large enough effect; inconclusive = small, poorly fitted or top-dose-only effect, or another doubt
ALOX15 inhib – blocks human 15-lipoxygenase activity; 1.4% of 74,000 active; purified 15hLO-1, xylenol orange hydroperoxide absorbance; Potency, µM (top dose mostly 57.1 µM), for the others: top-dose activity change, negative = inhibition, hits mostly inhibitors; P16050; also: nearly all actives have a fitted effect of over 55% in size
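Quantitative HTS in 25 mM Hepes pH 7.5 containing 0.01% Triton X-100: human 15hLO-1 at 40 nM, arachidonic acid at 50 uM, 6 min turnover. Product quantified via ferrous oxidation/xylenol orange, 573:405 nm absorbance ratio.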
Numbers without * were called inactive; i = inactive; ? = inconclusive; . = not tested or not shown; ! = not active in a repeat; [ ] = remark or other dose. Unless noted, calls follow the shape of the dose curve; as a rule, active = well fitted curve in the direction sought with a large enough effect; inconclusive = small, poorly fitted or top-dose-only effect, or another doubt; inactive = no such curve, though single readings can be large; an effect the other way counts as inactive or inconclusive. Unless noted, % is scaled to controls: 0 for no effect and ±100 for the full control effect; potency is read from the fitted curve at half-maximal effect.

SMILES	Tau fil binding	ERK AVP block	PK Bst	FLuc inh	Hsp90 Hop PPI	ALOX15 inhib
CN1CCc2c(sc3c2C(=O)NC(/C=C/c2ccco2)N3)C1 (stereo not given)	298%	16µM*	.	-15%	-10%	?
CC1CCN(Cc2c(C#N)c3ccccc3n2C)CC1	-2%	11%	>57	2%	3%	25µM*
Cc1nc(-c2ccccc2)sc1C(N)=O	5%	-17%	.	0%	-2%	9%
COc1ccccc1CNc1nc(-c2ccc(N(C)C)cc2)nc2ccccc12	i	5%	.	0%[2.29 µM]	-14%	20µM*
C=C1C(=O)OC2C1CC/C(C)=C/CCC1(C)OC21 (stereo not given)	.	23%	.	.	.	-5%
COc1ccccc1-c1cncnc1NCCNC(C)=O	-16%	-17%	.	0%[2.29 µM]	-13%	10µM*
O=C(Nc1ccc(-c2cn3ccsc3n2)cc1)C1CCCC1	-1%	24%	2.4*	2.5µM*	-11%	-3%
CCCCOc1ccc(-c2nnn(CCC(=O)N3CCOCC3)n2)cc1	4%	11%	.	6.3µM*	-3%	0%
c1cc2c(cc1Nc1nc(-c3ccc4c(c3)OCO4)cs1)OCCO2	25µM*	-4%	?	13µM*	-17%	-30%
CCC(/C=C/C(C)C1CCC2C3CCC4=CC(=O)CC[C@@]4(C)C3CC[C@@]12C)C(C)C (stereo not given in full)	.	2%	.	.	.	5%
N#CCCn1c(=O)c(-c2cccs2)nc2cnc(OCc3ccccc3)nc21	60%	4%	.	-1%[11.4 µM]	-9%	1%
COc1cc(OC)cc(C(=O)N2CCN(C(=O)COc3ccc4ccccc4c3)CC2)c1	16%	-11%	?	10µM*	-4%	7%
O=C(OCC(=O)N1CCc2ccccc21)c1ccccc1	-3%	12%	.	20µM*	5%	7%
CCOC(=O)c1c(C)[nH]c(C(=O)COC(=O)C2CC2C)c1C (stereo not given)	1%	-2%	i	10µM*	-1%	6%
Cc1nc(/N=C(\N)Nc2ccccc2)nc2ccccc12	.	.	9.3*	-12%[25.5 µM]	.	.
CS(=O)(=O)N1CCC2(CCN(C(=O)Nc3cccc(C#N)c3)CC2)CC1	10%	-5%	.	0%[11.4 µM]	-1%	0%
Cc1nn(-c2ccc(C(=O)O)cc2)c(N)c1-c1ccccc1	-7%	-18%	i	13µM*	-12%	-11%
COc1ccccc1CNc1nc(-c2ccccc2OC)nc2ccccc12	4µM*	-9%	.	-4%[2.29 µM]	-10%	?
CC1CCCC(C)N1C(=O)c1cc(F)c(F)cc1Cl (stereo not given)	4%	-20%	.	-2%	-3%	7%
O=C(Nc1ccc(-c2nc3ccccc3o2)c(O)c1)c1cc(-n2cnnc2)ccc1Cl	i	6.3µM*	.	-1%	-5%	4%
O=c1c(-c2ccc(F)cc2)nc2cncnc2n1Cc1ccc(F)cc1	13µM*	?	.	2%[11.4 µM]	1%	7%
CCOC(=O)NC1(Nc2ccc(Cl)cn2)Oc2ccccc2O1	4%	?	>57	-4%	0%	25µM*
O=C1NC(=O)c2cc([N+](=O)[O-])ccc21	4%	-12%	.	.	0%	-14%
Cc1ccc(C(=O)O)c(C(=O)Nc2nc(C)cs2)c1	-12%	-2%	>57	5%	-3%	16%
CN(C)c1ccc(NC(=O)CN2CCN(CC(=O)Nc3ccc(F)cc3)CC2)cc1	-24%	14%	>57	-4%	-3%	-3%
O=C(NCC1CCCO1)c1ccccc1-c1nc(-c2ccc(Cl)cc2)no1 (stereo not given)	18%	-11%	10*	?	1%	-4%
CN(Cc1ccco1)c1nc(-c2ccccc2C(F)(F)F)nc2ccccc12	0%	2%	.	-1%[2.29 µM]	11%	16µM*
NCCCCCCN	9%	11%	.	.	0%	0%
COc1ccc(-c2nc3cnc(OC)nc3n(C[C@H]3CCCO3)c2=O)cc1	-6%	-10%	.	1%[11.4 µM]	1%	5%
Cn1c(CNc2ccccc2O)nc2ccccc21	-13%	.	.	-13%	?	18%
